Source: PubChem BioAssay (NCATS)
Where “and” joins values, the source holds several entries; their conditions need not be identical. Equal entries are not always repeated. Results filed as inconclusive are left out. Calls of active or inactive are those of the source. Unless noted, the call rests on the fitted dose curve; in most records, active means well fitted curve in the direction sought with a large enough effect; inconclusive means small, poorly fitted or top-dose-only effect, or another doubt; inactive means no such curve, though single readings can be large; an effect the other way counts as inactive or inconclusive.

Tests used:
[1] = Cell Viability - BJ (AID 421; calls by dose curve;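 further: potency means the concentration at half of the fitted maximal effect; cells exposed to compound for 40 hours at 37 °C before readout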); settings: BJ fibroblast viability, qHTS
Summary of the method: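 Cytotoxicity in human BJ foreskin fibroblasts is scored as loss of cellular ATP after a 40-hour exposure, measured by luciferase luminescence. Controls are DMSO and 100 uM tamoxifen.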

[2] = Cellular Toxicity (caspase-3) HepG2 (AID 654); settings: HepG2 caspase-3 activation, luminescence, 0% = DMSO only, 100% = tamoxifen; series mostly up to 92.2 µM;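 further: cells exposed to compound for 16 hours before reading; 0% = DMSO alone and 100% = caspase signal from 100 µM tamoxifen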
Summary of the method: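 qHTS, HepG2, 1500 cells/well, complete medium; cpd 16 h 37 °C; Caspase-Glo 3/7, 20 min RT; lum. Norm: DMSO vs 100 uM tamoxifen; AC50 Hill fit.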

[3] = Cellular Toxicity (caspase-3) BJ (AID 658); settings: BJ fibroblasts, luminescence, normalized: DMSO 0%, staurosporine 100%; series mostly up to 91.7 µM;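 further: cells exposed to compound for 16 hours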
Summary of the method: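 Readout: Caspase-Glo 3/7 luminescence increase in BJ cells after 16 hr treatment at 37 °C. Staurosporine and tamoxifen served as positive controls; AC50 values came from Hill modelling of data normalized to DMSO and 10 uM staurosporine.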

[4] = Cellular Toxicity (caspase-3) MRC-5 (AID 659); settings: MRC-5 cells, luminescence, normalized: DMSO 0%, 10 µM staurosporine 100%; series mostly up to 91.7 µM
Summary of the method: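 Concentration-dependent caspase 3/7 activation is measured in human normal lung fibroblasts (MRC-5) following 16-hour treatment. AC50 values come from standard Hill-equation modeling of luminescence normalized to DMSO and 10 uM staurosporine.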

[5] = Cellular Toxicity (caspase-3) Hek293 (AID 664); settings: HEK293 caspase-3 activation, DMSO = 0%, 100 µM tamoxifen = 100%; at 92.2 µM (top of the series);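 further: cells exposed to compound for 16 h at 37 °C before readout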
Summary of the method: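 Activation of caspase-3/7 is measured as increased luminescence from cleaved peptide-aminoluciferin substrate in HEK293 cells treated 16 hours at 37 °C. AC50 values come from Hill-equation fits of concentration-response data.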

[6] = Cellular Toxicity (caspase-3) N2a (AID 665); settings: N2a cells, luminescence, normalized: DMSO 0%, 10 µM staurosporine 100%; series mostly up to 92.2 µM;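 further: compound exposure lasted 16 h at 37 °C before readout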
Summary of the method: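 Plated mouse neuroblastoma N2a cells received titrated compounds for 16 h in complete medium. Caspase activity was then detected with a peptide-aminoluciferin luminescent reagent.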

[7] = Cellular Toxicity (caspase-3) NIH 3T3 (AID 666); settings: NIH 3T3 caspase-3 activation, apoptosis/toxicity; series mostly up to 92.2 µM;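 further: caspase signal read after 16 h compound exposure; 0% = DMSO basal and 100% = 100 µM tamoxifen stimulation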
Summary of the method: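 Concentration-response qHTS in NIH 3T3 mouse fibroblasts scores caspase-3/7 activation as rising luminescence after 16 hr compound exposure. Signals are scaled between DMSO-only and 100 uM tamoxifen.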

[8] = Cell Viability - LYMP2-001 (AID 921); settings: LYMP2-001 lymphoblastoid cell viability; series mostly up to 92.2 µM;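 further: 0% = DMSO only and full inhibition = tetraoctylammonium bromide control wells; nearly all actives have a fitted effect of over 70% in size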
Summary of the method: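 Cellular ATP loss read by luciferase luminescence after 24 h compound exposure at 37 C in complete medium. LYMP2-001 lymphoblastoid cells, 2500/well; qHTS concentration-response data fitted with Hill equation for AC50.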

[9] = MultiTox-Fluor Cytotoxicity Assay - LYMP1-001 - Dead Cells (AID 946); settings: LYMP1-001 lymphoblastoid cells, dead-cell protease fluorescence; series mostly up to 92.2 µM
Summary of the method: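 Seed 2500 LYMP1-001 cells/well, incubate 5 hr at 37 C; add compound, 16 hr at 37 C; add MultiTox-Fluor reagent, 60 min RT; read dead-cell fluorescence Ex/Em=485/520. Normalize to DMSO and 15 uM tetraoctylammonium bromide.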

[10] = MultiTox-Fluor Cytotoxicity Assay - LYMP1-002 - Live Cells (AID 955); settings: LYMP1-002 lymphoblastoid live-cell protease fluorescence viability; series mostly up to 46.1 µM;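 further: cells exposed to compound for 16 hours; on the % scale 0 is the no-effect control and ±100 the full control effect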
Summary of the method: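 Cytotoxicity in the human lymphoblastoid line LYMP1-002 is measured as loss of live-cell protease activity after 16 h treatment in complete culture medium. AC50 is derived from Hill-equation fits of qHTS concentration-response data.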

[11] = MultiTox-Fluor Cytotoxicity Assay - LYMP1-003 - Dead Cells (AID 961); settings: LYMP1-003 lymphoblastoid cells, dead-cell protease fluorescence; series mostly up to 92.2 µM; further: nearly all actives have a fitted effect of over 70% in size
Summary of the method: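 LYMP1-003 lymphoblastoid, 2500 cells/well, 5 hr settle then 16 hr cpd at 37 C; MultiTox-Fluor reagent 60 min RT; Ex/Em 485/520 dead-cell signal; norm. DMSO = 0%, 15 uM tetraoctylammonium bromide = 100%; Hill AC50.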

[12] = MultiTox-Fluor Cytotoxicity Assay - LYMP1-003 - Live Cells (AID 962); settings: LYMP1-003 lymphoblastoid cells, MultiTox-Fluor live-cell protease fluorescence; series mostly up to 92.2 µM;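 further: cells exposed to compound for 16 hours at 37 °C; 0% = DMSO only and full loss = 92 µM tetraoctylammonium bromide; cytotoxic hits lower the live-cell protease signal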
Summary of the method: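 Cells plated at 2500 per well and incubated 5 hr; compounds added and incubated 16 hr at 37 C; MultiTox-Fluor reagent added for 60 min at room temperature; fluorescence of liberated AFC measured at 405/510 nm.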

[13] = Cell Viability - LYMP2-021 (AID 974); settings: LYMP2-021 lymphoblastoid cells viability; series mostly up to 92.2 µM;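 further: compound exposure lasts 24 hours at 37 °C; on the % scale 0 is the no-effect control and ±100 the full control effect; nearly all actives have a fitted effect of over 55% in size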
Summary of the method: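 Concentration-response cytotoxicity in a human lymphoblastoid line: 24 hr treatment at 37 C in complete culture medium, tetraoctylammonium bromide as positive control, luminescent ATP quantitation as viability measure.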

[14] = Cell Viability - LYMP2-025 (AID 976); settings: LYMP2-025 lymphoblastoid cell viability; series mostly up to 92.2 µM;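 further: plate controls were DMSO only for no effect and tetraoctylammonium bromide control for full effect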
Summary of the method: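 In qHTS format, LYMP2-025 lymphoblastoid cells in complete culture medium received compound for 24 hr; ATP-based CellTiter-Glo signal gave viability, with AC50 derived by Hill equation.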

[15] = Cell Viability - LYMP2-006 (AID 978); settings: LYMP2-006 lymphoblastoid cell viability, qHTS; series mostly up to 92.2 µM; further: on the % scale 0 is the no-effect control and ±100 the full control effect; nearly all actives have a fitted effect of over 60% in size
Summary of the method: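 Potency values are Hill-fit AC50s for decreases in intracellular ATP (CellTiter-Glo luminescence). LYMP2-006 lymphoblastoid cells, 2500 per well, were exposed to compound in complete culture medium for 24 hr at 37 C.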

[16] = Cell Viability - LYMP1-002 - Assay at 24 hr (AID 993); settings: LYMP1-002 lymphoblastoid cells viability; series mostly up to 92.2 µM; further: on the % scale 0 is the no-effect control and ±100 the full control effect
Summary of the method: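 qHTS, LYMP1-002 lymphoblastoid, 24 h cpd, 37 C, CellTiter-Glo ATP luminescence; AC50 via Hill eq.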

[17] = Cell Viability - LYMP1-002 - Assay at 40 hr (AID 994); settings: LYMP1-002 lymphoblastoid cell viability; series mostly up to 92.2 µM;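 further: 0% = DMSO only and full inhibition = 92 µM tetraoctylammonium bromide; nearly all actives have a fitted effect of over 60% in size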
Summary of the method: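 Viability in the human lymphoblastoid line was measured as intracellular ATP via CellTiter-Glo after 40 hr compound exposure. Tetraoctylammonium bromide served as positive control.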

[18] = qHTS Assay for Identification of Small Molecule Inducers of Hypoxia Response (AID 2120; active means well fitted curve in the direction sought with a large enough effect in the signal ratio, with a control signal flat, not every such curve was filed as active; the % refers to the signal ratio; further: 0% is about no effect); settings: hypoxia response reporter cells, beta-lactamase ratio readout; series mostly up to 104 µM
Summary of the method: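 Induction of beta-lactamase reporter activity was measured in CellSensor HRE-bla ME-180 cells after 17 h compound treatment at 37 degrees C, using CCF4 substrate and the 460nm/530nm emission ratio to derive AC50 values.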

[19] = molecular target: Peroxisome proliferator-activated receptor alpha (Homo sapiens) (UniProt Q07869); assay: qHTS assay for small molecule agonists of the peroxisome proliferator-activated receptor alpha (PPARalpha) signaling pathway (AID 651778); settings: PathHunter PPARalpha complementation, chemiluminescence, 6 h; stronger effect = higher value; further: % of control where 0% means no effect
Summary of the method: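 Chemiluminescence from complemented enzyme reported PPARalpha activation in cells after 6 hr of compound treatment at 37 C. The detection reagent was incubated for 60 min at room temperature, and compounds were scored as agonists.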

[20] = qHTS assay for cell viability of the p53RE-bla HCT-116 cell line (AID 743292); settings: p53RE-bla HCT-116 viability, ATP luminescence, 16 h; series mostly up to 95 µM; further: on the % scale 0 is the no-effect control and ±100 the full control effect; nearly all actives have a fitted effect of over 55% in size
Summary of the method: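 Intracellular ATP of p53RE-bla HCT-116 cells measured by luciferase luminescence following 16 h compound incubation at 37 C; DMSO-only wells served as vehicle controls.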

Peroxisome proliferator-activated receptor alpha (Homo sapiens), sequence (Q07869 whole entry, looked up): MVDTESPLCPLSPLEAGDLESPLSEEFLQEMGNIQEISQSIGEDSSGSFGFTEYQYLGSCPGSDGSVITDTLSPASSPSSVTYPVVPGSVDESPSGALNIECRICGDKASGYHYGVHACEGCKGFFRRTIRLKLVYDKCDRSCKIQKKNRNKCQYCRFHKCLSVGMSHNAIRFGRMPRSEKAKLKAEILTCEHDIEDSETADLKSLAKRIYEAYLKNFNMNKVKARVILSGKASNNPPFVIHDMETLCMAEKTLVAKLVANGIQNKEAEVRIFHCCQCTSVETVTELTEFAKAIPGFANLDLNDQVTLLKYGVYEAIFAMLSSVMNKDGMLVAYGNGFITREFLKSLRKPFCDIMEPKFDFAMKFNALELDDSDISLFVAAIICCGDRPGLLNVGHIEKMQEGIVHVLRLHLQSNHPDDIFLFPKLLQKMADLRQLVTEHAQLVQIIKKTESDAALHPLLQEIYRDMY

COC(C)(C)C
inactive: Potency [1] > 92 µM | outcome [2] | outcome [3] | outcome [4] | caspase-3 activation [5] 0.0289% | outcome [6] | Potency [7] | Potency [8] | outcome [9] | outcome [10] | Potency [11] | outcome [12] | Potency [13] | Potency [14] | Potency [15] | Potency [16] | Potency [17] | Potency [18] | max response [19] -1.3% | Potency [20]

COP(=S)(OC)SCn1nnc2ccccc2c1=O
inactive: Potency [1] > 92 µM | outcome [2] | outcome [3] | outcome [4] | caspase-3 activation [5] 0.18% | outcome [6] | Potency [7] | Potency [8] | outcome [9] | outcome [10] | outcome [12] | Potency [13] | Potency [14] | Potency [15] | Potency [16] | Potency [17] | Potency [18] | max response [19] -5.24% and -2.4% | Potency [20]

CCOC(=O)CC(SP(=O)(OC)OC)C(=O)OCC (centres undefined)
inactive: Potency [1] > 92 µM | outcome [2] | outcome [3] | outcome [4] | caspase-3 activation [5] 1.27% | outcome [6] | Potency [7] | Potency [8] | outcome [9] | outcome [10] | Potency [11] | outcome [12] | Potency [13] | Potency [14] | Potency [15] | Potency [16] | Potency [17] | Potency [18] | max response [19] -2.03% and -3.38% | Potency [20]

CC(C)[N+](=O)[O-]
inactive: Potency [1] > 92 µM | outcome [2] | outcome [3] | outcome [4] | caspase-3 activation [5] -0.5% | outcome [6] | Potency [7] | Potency [8] | outcome [9] | outcome [10] | Potency [11] | outcome [12] | Potency [13] | Potency [14] | Potency [15] | Potency [16] | Potency [17] | Potency [18] | max response [19] -6.42% | Potency [20]
